Read-out in assay [1]: Thyroid Hormone Responsive (THRSP), THRSP (gene 7069)
In words: LTEA_HepaRG_THRSP: Life Technologies and Expression Analysis (LTEA) Assay for Thyroid Hormone Responsive (THRSP) using HepaRG (AID 2283536; active = hit-call score of the fitted dose curve at least 0.9, where 1 is the maximum; inactive = score below 0.9). The settings on record: mRNA level, 48 h; actives raise or lower the signal. The essentials: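 mRNA induction or loss relative to 0.5% DMSO vehicle was fitted bidirectionally across an eight-point curve whose highest exposure was 100 uM. Human HepaRG liver cells received chemicals in duplicate over 48 h before RNA extraction.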

Read-out in assay [2]: UDP glucuronosyltransferase (UGT1A1), UGT1A1 (gene 54658)
In words: LTEA_HepaRG_UGT1A1: Life Technologies and Expression Analysis (LTEA) Assay for UDP glucuronosyltransferase (UGT1A1) using HepaRG (AID 2283538; active = hit-call score of the fitted dose curve at least 0.9, where 1 is the maximum; inactive = score below 0.9). To be noted: mRNA level, 48 h; actives raise or lower the signal. The method in brief:
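Readout is UGT1A1 transcript level by qRT-PCR, normalized to three housekeeping genes, after 48 h chemical treatment of HepaRG cells. Concentrations ran from 100 uM down in half-log steps with 0.5% DMSO, and gain or loss relative to DMSO was fitted.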

Read-out in assay [3]: UDP glucuronosyltransferase (UGT1A6), UGT1A6 (gene 54578)
In words: LTEA_HepaRG_UGT1A6: Life Technologies and Expression Analysis (LTEA) Assay for UDP glucuronosyltransferase (UGT1A6) using HepaRG (AID 2283539; active = hit-call score of the fitted dose curve at least 0.9, where 1 is the maximum; inactive = score below 0.9). To be noted: mRNA level, 48 h; actives raise or lower the signal. The method in brief:
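Endpoint is UGT1A6 transcript induction or loss in a human liver cell line, quantified by TaqMan qRT-PCR 48 h after dosing. Concentrations ran from 100 uM downward in half-log steps in 0.5% DMSO; activity was fitted in both directions versus vehicle.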

Read-out in assay [4]: X-box binding protein 1 (XBP1), XBP1 (gene 7494)
Put plainly: LTEA_HepaRG_XBP1: Life Technologies and Expression Analysis (LTEA) Assay for X-box binding protein 1 (XBP1) using HepaRG (AID 2283540; active = hit-call score of the fitted dose curve at least 0.9, where 1 is the maximum; inactive = score below 0.9). The settings on record: mRNA level, 48 h; actives raise or lower the signal. The essentials: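 Human HepaRG monolayers receive test chemical for 48 h across an eight-point half-log series starting at 100 uM. XBP1 mRNA gain or loss is scored against DMSO by qRT-PCR.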

Assay [5] is described as follows: LTEA_HepaRG_LDH_cytotoxicity: Cytotoxicity Assessment in the Life Technologies and Expression Analysis (LTEA) Assay (AID 2283563).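 As to AC50: LDH activity released into spent culture medium as a marker of cell death.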 The essentials: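 Human HepaRG hepatic cells are treated with test chemicals for 48 h at up to 100 uM in 0.5% DMSO. Cytotoxicity is scored from medium LDH against the vehicle control.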
Assay [6] can be described thus: Tanguay_ZF_120hpf_MORT_legacy: (Legacy) Oregon State University Tanguay Lab 120 Hour Post-fertilization zebrafish Assay for Mortality (AID 2283633). The essentials: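 Mortality endpoint from a multiplexed whole-embryo zebrafish screen. Dechorionated wild-type embryos received compound at 6 hpf and remained under static exposure at 28C until 120 hpf, with death noted as a present/absent call.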

Assay [7] is described as follows: Tanguay_ZF_120hpf_YSE_legacy: (Legacy) Oregon State University Tanguay Lab 120 Hour Post-fertilization zebrafish Assay for Yolk Sac Edema (AID 2283634).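 As to AC50: actives raise the incidence of yolk sac edema above the DMSO baseline.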 The method in brief: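 Readout: presence or absence of yolk sac edema at 120 hpf, fitted upward against DMSO controls. Exposure ran statically from 6 hpf in dechorionated embryos kept at 28C.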
Assay [8] can be described thus: Tanguay_ZF_120hpf_AXIS_legacy: (Legacy) Oregon State University Tanguay Lab 120 Hour Post-fertilization zebrafish Assay for Body Axis Malformation (AID 2283635).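 As to AC50: potency for an increased fraction of larvae scored with body axis malformation.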 The method in brief:
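Static 6–120 hpf chemical exposure of dechorionated wild-type 5D zebrafish, one per well at 28C; morphology endpoint scored binary at 120 hpf relative to DMSO control.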

Assay [9] in a line: Tanguay_ZF_120hpf_EYE_legacy: (Legacy) Oregon State University Tanguay Lab 120 Hour Post-fertilization zebrafish Assay for Eye Malformation (AID 2283636). The essentials: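 Read-out is binary presence or absence of eye malformation, scored by brightfield microscopy at 120 hpf. Single larvae were exposed from 6 hpf in embryo medium containing 0.64% DMSO, with DMSO as baseline.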

A short description of assay [10]: Tanguay_ZF_120hpf_SNOU_legacy: (Legacy) Oregon State University Tanguay Lab 120 Hour Post-fertilization zebrafish Assay for Snout Malformation (AID 2283637). The method in brief:
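Snout malformation read as a yes/no call on brightfield images of 120 hpf larvae (Tropical 5D strain). Static exposure began at 6 hpf on dechorionated embryos in 0.64% DMSO, with gain of signal analysed versus DMSO controls.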

Assay [11] in a line: ATG_XTT_Cytotoxicity: Cytotoxicity Assessment in the Attagene TRANS-FACTORIAL HepG2 Assay (AID 2283584). The method in brief:
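Transfect HepG2 with GAL4-UAS reporter units, dose compound, incubate 24 h, then measure viable cell number by XTT. Fit concentration response against DMSO baseline.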

This passage reports AC50 and outcome results from PubChem BioAssay (EPA / NIEHS).

Records with an inconclusive call do not appear. Active and inactive are the calls of the source. The calls were made as follows, unless noted: active = hit-call score of the fitted dose curve at least 0.9, where 1 is the maximum; inconclusive = response in the unintended direction; inactive = score below 0.9.

On to `COc1cc(C(C)C)c2c(c1)S(=O)(=O)N(COc1cc(=O)n3cccc(OCCN4CCCCC4)c3n1)C2=O`, for which the half-maximal activity concentration (AC50) (as a rule, the midpoint of the concentration-response curve, whichever way the signal moves) was 20.8 µM (active) in assay [1]; 22.6 µM (active) in [2]; 19.9 µM (active) in assay [3]; 19.2 µM (active) in assay [5]; 32.4 µM (active) in assay [8]; 24.6 µM (active) in assay [10]. In addition, the molecule was called inactive in assay [4], in assay [6], in [7] and in assay [9].
On to `CCOc1ccc2[nH]cc(C(=O)NCc3ccccc3)c(=O)c2n1`, for which the molecule was called inactive in assay [1], in assay [2], in [3], in assay [4], in [5] and in assay [6]. Besides, the molecule was called inactive in assay [7], in [8], in assay [9] and in assay [10].
For the molecule `CNC(C)=O`, the molecule was classed as inactive in assay [1], in [2], in assay [3], in assay [4], in assay [5] and in assay [11]. Also, the molecule was classed as inactive in assay [6], in assay [8] and in assay [10].
On to `OCCNCCO`, for which the molecule was called inactive in assay [1], in assay [3], in assay [5], in assay [11], in [6] and in assay [7]. In addition, the molecule was classed as inactive in assay [8], in assay [9] and in [10]. Also, the half-maximal activity concentration (AC50) in assay [2] is 9.92 µM (active); in assay [4] it was 50 µM (active).
Regarding `C[C@@H](Oc1ccc(CNC(=O)c2cccnc2Oc2ccc3c(c2)OCO3)c(F)c1)C(=O)O`, the call in assay [1], in assay [2], in assay [3], in assay [4], in assay [5] and in [6] was inactive. The outcome in assay [7], in [8], in assay [9] and in assay [10] was inactive.
For `CCCCCOC(C)=O`, the call in assay [1], in assay [2], in [3], in [4], in [11] and in assay [6] was inactive. Further, the result in assay [7], in assay [8], in [9] and in [10] was inactive.
As to `Cc1ncc([C@@H](CCCCCCc2ccc3c(n2)NCCC3)CC(=O)O)cn1`, the outcome in assay [1], in assay [2], in assay [3], in assay [4], in assay [5] and in assay [6] was inactive. The molecule was classed as inactive in assay [7], in assay [8], in assay [9] and in assay [10].
Consider `O=S(=O)(O)c1ccc(N=Nc2c(O)ccc3cc(S(=O)(=O)O)ccc23)cc1`, for which the call in assay [1], in assay [2], in [3], in [4], in [5] and in assay [6] was inactive. For the same molecule, the outcome in [7], in [8], in [9] and in assay [10] was inactive.
Regarding `O=C(O)c1cccc(C(=O)O)c1`, the result in assay [1], in [2], in assay [3], in [4], in [5] and in [11] was inactive. Also, the call in assay [6], in [7], in assay [8], in assay [9] and in assay [10] was inactive.
For `CC(C)C(=O)Nc1ccc([N+](=O)[O-])c(C(F)(F)F)c1`, the AC50 in assay [1] was 10.9 µM (active); in [2], 90.1 µM (active); in [3], 74.7 µM (active); in [4], 12.2 µM (active). Moreover, the call in assay [5], in assay [11], in assay [6], in assay [7], in [8] and in assay [9] was inactive. Further, in assay [10], the call was inactive.
For `CC[C@H](C)C(=O)O[C@H]1C[C@H](O)C=C2C=C[C@H](C)[C@H](CC[C@@H](O)C[C@@H](O)CC(=O)O)[C@H]21`, the concentration at half-maximal activity (AC50) in assay [1] was 21.9 µM (active). Besides, the result in assay [2], in assay [3], in assay [4], in assay [5], in assay [11] and in [7] was inactive. Moreover, the result in assay [8], in [9] and in assay [10] was inactive.
Consider `COc1cc2c(c(OC)c1OC)-c1ccc(OC)c(=O)cc1[C@@H](NC(C)=O)CC2`, for which the AC50 in assay [1] is 0.073 µM (active); in [2], 0.113 µM (active); in [3], 0.237 µM (active); in [4], 0.218 µM (active); in assay [7], 27.1 µM (active). Further, the result in assay [5], in [11], in assay [6], in assay [8], in assay [9] and in assay [10] was inactive.
In the case of `O=C(NO)C1(NS(=O)(=O)c2ccc(Oc3ccc(F)cc3)cc2)CCOCC1`, the half-maximal activity concentration (AC50) was 78.1 µM (active) in [1], 12.2 µM (active) in [2] and 77.7 µM (active) in assay [3]. Besides, the molecule was classed as inactive in assay [4], in assay [5], in [6], in assay [7], in assay [8] and in assay [9]. The result in assay [10] was inactive.
For `O=C(O)CO`, in assay [11], the molecule was called inactive.
As to `NC(=O)N(O)[C@@H]1COc2cc(OCc3ccccc3)ccc21`, the result in [1], in assay [2], in assay [3], in [4], in assay [5] and in assay [6] was inactive. In addition, the molecule was called inactive in assay [7], in assay [9] and in [10].
For `CC(C)CCCCCCOC(=O)C1CCCCC1C(=O)OCCCCCCC(C)C` (stereo not drawn), the molecule was called inactive in [1], in assay [2], in [3], in assay [4], in assay [5] and in assay [6]. Moreover, the outcome in assay [7], in assay [9] and in [10] was inactive.
In the case of `Nc1ccn([C@@H]2O[C@H](CO)[C@@H](O)[C@@H]2O)c(=O)n1`, the result in assay [1], in assay [2], in [3], in assay [4], in assay [5] and in [11] was inactive. The molecule was called inactive in assay [6], in assay [7], in assay [8], in [9] and in assay [10].
On to `Cc1ccc(S(=O)(=O)NC(=O)NN2CCCCCC2)cc1`, for which the molecule was classed as inactive in [1], in assay [2], in assay [3], in [4], in assay [5] and in [11]. For the same molecule, the outcome in assay [6], in assay [8] and in assay [9] was inactive.
For `CCCC(CCC)C(=O)O`, the call in assay [1], in assay [2], in assay [3], in [4], in [5] and in assay [11] was inactive. For the same molecule, the result in assay [6], in assay [7], in assay [8], in assay [9] and in assay [10] was inactive.
